According to PubChem BioAssay (NCATS):
Results filed as inconclusive are left out. Activity calls are given as the source filed them. The call rests on the fitted dose curve; in most records, active means well fitted inhibition curve with a large enough effect; inconclusive means small, poorly fitted or top-dose-only effect; inactive means flat fitted curve, though single readings scatter.

Tests used:
PAD = assay: qHTS profiling for inhibitors of Plasmodium falciparum proliferation (AID 504749);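 further: 0% = DMSO vehicle and full inhibition = artemisinin control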; conditions: P. falciparum in erythrocytes, SYBR Green DNA, 72 h; series mostly up to 28.7 µM
Outline: (§1)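 Infected RBCs, 0.3% parasitemia/2.5% Hct final; cpd 72 h, 37 C, 5% CO2; lysis buffer with saponin/triton/SYBR Green I, o/n RT dark; FI 485/535; norm. to artemisinin (0.29 uM) and DMSO.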

PC15 = assay: as above; conditions: P. falciparum in erythrocytes, SYBR Green DNA, 72 h; series mostly up to 28.7 µM
Outline: as §1

PC26 = assay: as above; conditions: P. falciparum in erythrocytes, SYBR Green DNA, 72 h; series mostly up to 28.7 µM
Outline: as §1

PC49 = assay: as above; conditions: P. falciparum in erythrocytes, SYBR Green DNA, 72 h; series mostly up to 28.7 µM
Outline: as §1

SC27B = assay: as above; conditions: P. falciparum in erythrocytes, SYBR Green DNA, 72 h; series mostly up to 28.7 µM
Outline: as §1

TAB109 = assay: as above; conditions: P. falciparum in erythrocytes, SYBR Green DNA, 72 h; series mostly up to 28.7 µM
Outline: as §1

TAB113 = assay: as above; conditions: P. falciparum in erythrocytes, SYBR Green DNA, 72 h; series mostly up to 28.7 µM
Outline: as §1

TAB165 = assay: as above; conditions: P. falciparum in erythrocytes, SYBR Green DNA, 72 h; series mostly up to 28.7 µM
Outline: as §1

W2 = assay: as above; conditions: P. falciparum in erythrocytes, SYBR Green DNA, 72 h; series mostly up to 28.7 µM
Outline: as §1

CRL-7250 = normal cell line; assay: Cytotoxic Profiling of Annotated Libraries Using Quantitative High-Throughput Screening (AID 1296008); conditions: Five cell lines viability, CellTiter-Glo ATP luminescence, 48-72 h; active compounds read low; on max response: on the % scale 0 is the no-effect control and ±100 the full control effect
Outline: (§2)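 Cytotoxicity was measured as CellTiter-Glo ATP luminescence, read after 10 min at room temperature. Compound treatment of the cells lasted 48 or 72 hr at 37 degrees Celsius in a qHTS format.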

HEK293 = assay: as above; conditions: Five cell lines viability, CellTiter-Glo ATP luminescence, 48-72 h; active compounds read low
Outline: as §2

HaCat [1] = assay: as above; conditions: Five cell lines viability, CellTiter-Glo ATP luminescence, 48-72 h; active compounds read low
Outline: as §2

KB-3-1 = assay: as above; conditions: Five cell lines viability, CellTiter-Glo ATP luminescence, 48-72 h, active compounds read low
Outline: as §2

NIH3T3 = assay: as above; conditions: Five cell lines viability, CellTiter-Glo ATP luminescence, 48-72 h; active compounds read low
Outline: as §2

HACAT [2] = assay: qHTS assay to identify novel small-molecules to repurpose for Merkel cell carcinoma treatment (AID 1296009); conditions: MCC and control cell lines, CellTiter-Glo viability, 72 h; at 44.8 µM (top of the series) unless noted
Outline: (§3)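 72 hr, 37 degree celsius; NPC 8-pt / MIPE 11-pt dose response; compound pinned in DMSO; CellTiter-Glo, 10 min RT, luminescence; normalized to no-cell and DMSO controls.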

MCC-13 = assay: as above; conditions: MCC and control cell lines, CellTiter-Glo viability, 72 h; series mostly up to 46 µM
Outline: as §3

MCC-26 = assay: as above; conditions: MCC and control cell lines, CellTiter-Glo viability, 72 h; series mostly up to 46 µM
Outline: as §3

MKL-1 = assay: as above; conditions: MCC and control cell lines, CellTiter-Glo viability, 72 h; series mostly up to 46 µM
Outline: as §3

MKL-2 = assay: as above; conditions: MCC and control cell lines, CellTiter-Glo viability, 72 h; series mostly up to 46 µM
Outline: as §3
Further: nearly all actives have a fitted effect of over 60% in size.

CCCCCC(N)=O
inactive: Potency (PAD) | Potency (PC15) | Potency (PC26) | Potency (PC49) | Potency (SC27B) | Potency (TAB109) | Potency (TAB113) | Potency (TAB165) | Potency (W2) | outcome (CRL-7250) | max response (HEK293) -2.09% | outcome (HaCat [1]) | max response (KB-3-1) -2.56% | outcome (NIH3T3) | outcome (HACAT [2]) | outcome (MCC-13) | outcome (MCC-26) | outcome (MKL-1) | outcome (MKL-2)

O=S1(=O)OC(c2ccc(O)cc2)(c2ccc(O)cc2)c2ccccc21
inactive: Potency (PAD) | Potency (PC15) | Potency (PC26) | Potency (PC49) | Potency (SC27B) | Potency (TAB109) | Potency (TAB113) | Potency (TAB165) | Potency (W2) | outcome (CRL-7250) | max response (HEK293) -9.72% | outcome (HaCat [1]) | max response (KB-3-1) 15.7% | outcome (NIH3T3) | outcome (HACAT [2]) | outcome (MCC-13) | outcome (MCC-26) | outcome (MKL-1) | outcome (MKL-2)

CC(N)CCCC(C)(C)O (stereo not drawn)
inactive: Potency (PAD) | Potency (PC15) | Potency (PC26) | Potency (PC49) | Potency (SC27B) | Potency (TAB109) | Potency (TAB113) | Potency (TAB165) | Potency (W2) | max response (CRL-7250) -9.12% | max response (HEK293) -17.6% | outcome (HaCat [1]) | max response (KB-3-1) 2.21% | outcome (NIH3T3) | outcome (HACAT [2]) | outcome (MCC-13) | outcome (MCC-26) | outcome (MKL-1) | outcome (MKL-2)

COc1ccccc1OC(=O)Oc1ccccc1OC
inactive: Potency (PAD) | Potency (PC15) | Potency (PC26) | Potency (PC49) | Potency (SC27B) | Potency (TAB109) | Potency (TAB113) | Potency (TAB165) | Potency (W2) | outcome (CRL-7250) | max response (HEK293) -4.48% | outcome (HaCat [1]) | max response (KB-3-1) -6.45% | max response (NIH3T3) 0.277% | outcome (HACAT [2]) | outcome (MCC-13) | outcome (MCC-26) | outcome (MKL-1) | outcome (MKL-2)

O=C(O)CCC(=O)O
inactive: Potency (PAD) | Potency (PC15) | Potency (PC26) | Potency (PC49) | Potency (SC27B) | Potency (TAB109) | Potency (TAB113) | Potency (TAB165) | Potency (W2) | max response (CRL-7250) 3.26% | max response (HEK293) 3.09% | outcome (HaCat [1]) | max response (KB-3-1) 7.68% | max response (NIH3T3) -0.925% | outcome (HACAT [2]) | outcome (MCC-13) | outcome (MCC-26) | outcome (MKL-1) | outcome (MKL-2)

O=C(NCN1CCOCC1)c1cnccn1
inactive: Potency (PAD) | Potency (PC15) | Potency (PC26) | Potency (PC49) | Potency (SC27B) | Potency (TAB109) | Potency (TAB113) | Potency (TAB165) | Potency (W2) | max response (CRL-7250) 3.76% | max response (HEK293) 3.79% | outcome (HaCat [1]) | max response (KB-3-1) -13.5% | max response (NIH3T3) -0.98% | outcome (HACAT [2]) | outcome (MCC-13) | outcome (MCC-26) | outcome (MKL-1) | outcome (MKL-2)

CCOc1cc(NC(C)=O)ccc1C(=O)OC
inactive: Potency (PAD) | Potency (PC15) | Potency (PC26) | Potency (PC49) | Potency (SC27B) | Potency (TAB109) | Potency (TAB113) | Potency (TAB165) | Potency (W2) | max response (CRL-7250) 3.11% | max response (HEK293) 0.16% | outcome (HaCat [1]) | max response (KB-3-1) 19.6% | max response (NIH3T3) 0.0399% | outcome (HACAT [2]) | outcome (MCC-13) | outcome (MCC-26) | outcome (MKL-1) | outcome (MKL-2)

O=C(Cn1ccnc1[N+](=O)[O-])NCc1ccccc1
inactive: Potency (PAD) | Potency (PC15) | Potency (PC26) | Potency (PC49) | Potency (SC27B) | Potency (TAB109) | Potency (TAB113) | Potency (TAB165) | Potency (W2) | max response (CRL-7250) 0.299% | max response (HEK293) -3.43% | outcome (HaCat [1]) | max response (KB-3-1) 0.421% | max response (NIH3T3) 3.14% | outcome (HACAT [2]) | outcome (MCC-13) | outcome (MCC-26) | outcome (MKL-1) | outcome (MKL-2)

Cc1c(C(=O)NCCO)[n+](=O)c2ccccc2n1[O-]
inactive: Potency (PAD) | Potency (PC15) | Potency (PC26) | Potency (PC49) | Potency (SC27B) | Potency (TAB109) | Potency (TAB113) | Potency (TAB165) | Potency (W2) | outcome (CRL-7250) | max response (HEK293) 0.33% | outcome (HaCat [1]) | max response (KB-3-1) -16.8% | outcome (NIH3T3) | outcome (HACAT [2]) | outcome (MCC-13) | outcome (MCC-26) | outcome (MKL-1) | outcome (MKL-2)

O=C(NCCCN1CCOCC1)c1ccc(Cl)cc1
inactive: Potency (PAD) | Potency (PC15) | Potency (PC26) | Potency (PC49) | Potency (SC27B) | Potency (TAB109) | Potency (TAB113) | Potency (TAB165) | Potency (W2) | max response (CRL-7250) -10.4% | max response (HEK293) 1.26% | outcome (HaCat [1]) | max response (KB-3-1) 1.85% | outcome (NIH3T3) | outcome (HACAT [2]) | outcome (MCC-13) | outcome (MCC-26) | outcome (MKL-1) | outcome (MKL-2)

CCN(CC)C(=O)c1cccc(C)c1
inactive: Potency (PAD) | Potency (PC15) | Potency (PC26) | Potency (PC49) | Potency (SC27B) | Potency (TAB109) | Potency (TAB113) | Potency (TAB165) | Potency (W2) | outcome (CRL-7250) | max response (HEK293) 0.224% | outcome (HaCat [1]) | max response (KB-3-1) 13.2% | outcome (NIH3T3) | outcome (HACAT [2]) | outcome (MCC-13) | outcome (MCC-26) | outcome (MKL-1) | outcome (MKL-2)

O=c1[nH]c(=O)c2ccccc2o1
inactive: Potency (PAD) | Potency (PC15) | Potency (PC26) | Potency (PC49) | Potency (SC27B) | Potency (TAB109) | Potency (TAB113) | Potency (TAB165) | Potency (W2) | outcome (CRL-7250) | max response (HEK293) 1.22% | outcome (HaCat [1]) | max response (KB-3-1) -4.12% | max response (NIH3T3) -16.8% | outcome (HACAT [2]) | outcome (MCC-13) | outcome (MCC-26) | outcome (MKL-1) | outcome (MKL-2)
